Compounds without any hit were thinned out: in the full panel of roughly 79,000, 15% have a hit. A number with no mark means an inactive call. The source made the active and inactive calls. No stated cut-off is given here; in the data, active means growth inhibition above about 70%; inactive means the rest.
Legend:
[1] = NCI Yeast Anticancer Drug Screen. Data for the rad50 strain (AID 155);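 further: 0% = growth of vehicle-only cultures of the same strain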; conditions: S. cerevisiae rad50 strain growth inhibition, hits give high values
Outline: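 Readout: growth inhibition relative to vehicle-treated cultures. Compound exposure was carried out in a genetically defined yeast strain deficient in DNA damage repair.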

[2] = NCI Yeast Anticancer Drug Screen. Data for the mec2-1 strain (AID 157); conditions: S. cerevisiae mec2-1 strain, hits give high values
Outline: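 Using mec2-1 yeast: add compound, measure growth, express inhibition versus vehicle-treated cultures.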

[3] = NCI Yeast Anticancer Drug Screen. Data for the sgs1 mgt1 strain (AID 161);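 further: 0% = growth of cultures given vehicle only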; conditions: S. cerevisiae sgs1 mgt1 strain, hits give high values
Outline: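 This yeast growth screen uses a strain with defined DNA-repair lesions; compound-treated growth is compared with vehicle-treated growth.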

[4] = NCI Yeast Anticancer Drug Screen. Data for the cln2 rad14 strain (AID 165);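 further: 0% = growth equal to vehicle treated cultures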; conditions: S. cerevisiae cln2 rad14 strain, hits give high values
Outline: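 Yeast strain cln2 rad14, bearing defects in cell cycle control and DNA repair, serves as the test system; values reflect growth inhibition compared with vehicle.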

[5] = NCI Yeast Anticancer Drug Screen. Data for the bub3 strain (AID 167); conditions: S. cerevisiae bub3 mutant strain, hits give high values
Outline: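 Readout: yeast growth inhibition, expressed relative to vehicle-only wells. The test organism is a mutant strain from a panel with lesions in DNA repair or checkpoint genes.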

[6] = NCI Yeast Anticancer Drug Screen. Data for the mlh1 rad18 strain (AID 175); conditions: S. cerevisiae mlh1 rad18 strain growth inhibition, hits give high values
Outline: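 Steps: expose repair-defective yeast to compound; measure growth; express inhibition against vehicle-treated controls.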

[7] = at 5.0 µM (retest, dose inferred, filed as 0.5)
[8] = at 50.0 µM (retest, dose inferred, filed as 5.0)

## CC(C)C[C@H](NC(=O)[C@H](Cc1ccccc1)NC(=O)c1cnccn1)B(O)O
[1]; [7]
  growth inhibition: 55%
[1]; [8]
  growth inhibition: 87% (active)
[1]; at 50.0 µM
  growth inhibition: 55.8%
[2]; [7]
  growth inhibition: 33%
[2]; [8]
  growth inhibition: 70% (active)
[2]; at 50.0 µM
  growth inhibition: 30.4%
[3]; [7]
  growth inhibition: 52%
[3]; [8]
  growth inhibition: 78% (active)
[3]; at 50.0 µM
  growth inhibition: 60.9%
[4]; [7]
  growth inhibition: 76% (active)
[4]; [8]
  growth inhibition: 94% (active)
[4]; at 50.0 µM
  growth inhibition: 72.9% (active)
[5]; [7]
  growth inhibition: 69%
[5]; [8]
  growth inhibition: 90% (active)
[5]; at 50.0 µM
  growth inhibition: 72.6% (active)

## CC(=O)N(C)C1=C(Sc2ccc(C)cc2)C(=O)c2ccccc2C1=O
[1]; [7]
  growth inhibition: 95% (active)
[1]; [8]
  growth inhibition: 99% (active)
[1]; at 50.0 µM
  growth inhibition: 99.5% (active)
[2]; [7]
  growth inhibition: 97% (active)
[2]; [8]
  growth inhibition: 100% (active)
[2]; at 50.0 µM
  growth inhibition: 99.7% (active)
[3]; [7]
  growth inhibition: 93% (active)
[3]; [8]
  growth inhibition: 100% (active)
[3]; at 50.0 µM
  growth inhibition: 99.8% (active)
[4]; [7]
  growth inhibition: 83% (active)
[4]; [8]
  growth inhibition: 99% (active)
[4]; at 50.0 µM
  growth inhibition: 99.5% (active)
[5]; [7]
  growth inhibition: 99% (active)
[5]; [8]
  growth inhibition: 99% (active)
[5]; at 50.0 µM
  growth inhibition: 99.6% (active)
[6]; [7]
  growth inhibition: 95% (active)
[6]; [8]
  growth inhibition: 99% (active)
[6]; at 50.0 µM
  growth inhibition: 99.7% (active)

## CCCCCCCCCCCC(=O)OCCCCC
[1]; [7]
  growth inhibition: -5%
[1]; [8]
  growth inhibition: 0%
[1]; at 50.0 µM
  growth inhibition: 74.8% (active)
[2]; [7]
  growth inhibition: -1%
[2]; [8]
  growth inhibition: 1%
[2]; at 50.0 µM
  growth inhibition: 87.3% (active)
[3]; [7]
  growth inhibition: -3%
[3]; [8]
  growth inhibition: 3%
[3]; at 50.0 µM
  growth inhibition: 65.8%
[4]; [7]
  growth inhibition: -1%
[4]; [8]
  growth inhibition: -4%
[4]; at 50.0 µM
  growth inhibition: -2.5%
[5]; [7]
  growth inhibition: -2%
[5]; [8]
  growth inhibition: -4%
[5]; at 50.0 µM
  growth inhibition: 80.6% (active)
[6]; [7]
  growth inhibition: -8%
[6]; [8]
  growth inhibition: 0%
[6]; at 50.0 µM
  growth inhibition: 87.7% (active)

## COc1cc(C2c3cc4c(cc3OC(NNc3ccccc3)C2C)OCO4)cc(OC)c1O (stereo unspecified)
[1]; [7]
  growth inhibition: -5%
[1]; [8]
  growth inhibition: 97% (active)
[1]; at 50.0 µM
  growth inhibition: 98.2% (active)
[2]; [7]
  growth inhibition: -15%
[2]; [8]
  growth inhibition: 98% (active)
[2]; at 50.0 µM
  growth inhibition: 98.7% (active)
[3]; [7]
  growth inhibition: -13%
[3]; [8]
  growth inhibition: 99% (active)
[3]; at 50.0 µM
  growth inhibition: 98.4% (active)
[4]; [7]
  growth inhibition: -5%
[4]; [8]
  growth inhibition: 96% (active)
[4]; at 50.0 µM
  growth inhibition: 98.6% (active)
[5]; [7]
  growth inhibition: -7%
[5]; [8]
  growth inhibition: 97% (active)
[5]; at 50.0 µM
  growth inhibition: 98.7% (active)
[6]; [7]
  growth inhibition: -11%
[6]; [8]
  growth inhibition: 97% (active)
[6]; at 50.0 µM
  growth inhibition: 98.3% (active)

## O=C1SC(c2ccccc2)=S=C1c1ccccc1
[1]; [7]
  growth inhibition: 18%
[1]; [8]
  growth inhibition: 28%
[1]; at 50.0 µM
  growth inhibition: 40%
[2]; [7]
  growth inhibition: 24%
[2]; [8]
  growth inhibition: 39%
[2]; at 50.0 µM
  growth inhibition: 46.8%
[3]; [7]
  growth inhibition: 21%
[3]; [8]
  growth inhibition: 44%
[3]; at 50.0 µM
  growth inhibition: 37.4%
[4]; [7]
  growth inhibition: 13%
[4]; [8]
  growth inhibition: 13%
[4]; at 50.0 µM
  growth inhibition: 24.6%
[5]; [7]
  growth inhibition: 20%
[5]; [8]
  growth inhibition: 54%
[5]; at 50.0 µM
  growth inhibition: 13.8%
[6]; [7]
  growth inhibition: 33%
[6]; [8]
  growth inhibition: 38%
[6]; at 50.0 µM
  growth inhibition: -25.4%

## CCCC[N-]CC(O)C[NH-].O=C(O)CC(=O)O.[Pt+2] (stereo unspecified)
[1]; [7]
  growth inhibition: 2%
[1]; [8]
  growth inhibition: 6%
[1]; at 50.0 µM
  growth inhibition: 11.6%
[2]; [7]
  growth inhibition: -10%
[2]; [8]
  growth inhibition: -23%
[2]; at 50.0 µM
  growth inhibition: 23.2%
[3]; [7]
  growth inhibition: 1%
[3]; [8]
  growth inhibition: 6%
[3]; at 50.0 µM
  growth inhibition: 22.2%
[4]; [7]
  growth inhibition: 1%
[4]; [8]
  growth inhibition: 7%
[4]; at 50.0 µM
  growth inhibition: 80% (active)
[5]; [7]
  growth inhibition: 3%
[5]; [8]
  growth inhibition: 4%
[5]; at 50.0 µM
  growth inhibition: 0.55%
[6]; [7]
  growth inhibition: 0%
[6]; [8]
  growth inhibition: -7%
[6]; at 50.0 µM
  growth inhibition: 29.9%

## N#Cc1ccc([N+](=O)[O-])cc1C#N
[1]; [7]
  growth inhibition: -155%
[1]; [8]
  growth inhibition: 97% (active)
[1]; at 50.0 µM
  growth inhibition: 99.2% (active)
[2]; [7]
  growth inhibition: -46%
[2]; [8]
  growth inhibition: 97% (active)
[2]; at 50.0 µM
  growth inhibition: 99.8% (active)
[3]; [7]
  growth inhibition: -56%
[3]; [8]
  growth inhibition: 98% (active)
[3]; at 50.0 µM
  growth inhibition: 99.6% (active)
[4]; [7]
  growth inhibition: -50%
[4]; [8]
  growth inhibition: 96% (active)
[4]; at 50.0 µM
  growth inhibition: 97.6% (active)
[5]; [7]
  growth inhibition: -66%
[5]; [8]
  growth inhibition: 98% (active)
[5]; at 50.0 µM
  growth inhibition: 97.6% (active)
[6]; [7]
  growth inhibition: -135%
[6]; [8]
  growth inhibition: 98% (active)
[6]; at 50.0 µM
  growth inhibition: 99.5% (active)

## CNC(=O)OCCC(OC(=O)NC)C1CCC2C3CC=C4CC(OC(=O)NC)CCC4(C)C3CCC12C (stereo unspecified)
[1]; [7]
  growth inhibition: 85% (active)
[1]; [8]
  growth inhibition: 94% (active)
[1]; at 50.0 µM
  growth inhibition: 6.5%
[2]; [7]
  growth inhibition: 52%
[2]; [8]
  growth inhibition: 94% (active)
[2]; at 50.0 µM
  growth inhibition: -1.8%
[3]; [7]
  growth inhibition: 77% (active)
[3]; [8]
  growth inhibition: 96% (active)
[3]; at 50.0 µM
  growth inhibition: 2.6%
[4]; [7]
  growth inhibition: 72% (active)
[4]; [8]
  growth inhibition: 89% (active)
[4]; at 50.0 µM
  growth inhibition: -6.45%
[5]; [7]
  growth inhibition: 73% (active)
[5]; [8]
  growth inhibition: 94% (active)
[5]; at 50.0 µM
  growth inhibition: -1.8%

## Nc1nc(=O)n(C2OC(CO)C(O)C2O)cc1[N+](=O)[O-] (stereo unspecified)
[1]; [7]
  growth inhibition: -10%
[1]; [8]
  growth inhibition: -9%
[1]; at 50.0 µM
  growth inhibition: -5.75%
[2]; [7]
  growth inhibition: -6%
[2]; [8]
  growth inhibition: -15%
[2]; at 50.0 µM
  growth inhibition: 18.9%
[3]; [7]
  growth inhibition: -2%
[3]; [8]
  growth inhibition: -5%
[3]; at 50.0 µM
  growth inhibition: 4.45%
[4]; [7]
  growth inhibition: -40%
[4]; [8]
  growth inhibition: -13%
[4]; at 50.0 µM
  growth inhibition: -10.2%
[5]; [7]
  growth inhibition: -7%
[5]; [8]
  growth inhibition: 1%
[5]; at 50.0 µM
  growth inhibition: -12.7%
[6]; [7]
  growth inhibition: 1%
[6]; [8]
  growth inhibition: -5%
[6]; at 50.0 µM
  growth inhibition: 17.9%

Source: PubChem BioAssay (NCI)
